In PubChem BioAssay (NCI):
This is part of a sample that, as a whole, favours compounds with a hit. Of some 79,000 tested, about 15% had one in any assay. A number with no mark means an inactive call. Calls of active or inactive are those of the source. Cut-off read from the data, not from the text of the source: active = growth inhibition above about 70%; inactive = the rest.

Experiment: NCI Yeast Anticancer Drug Screen. Data for the mec2-1 strain (AID 157)
Settings: S. cerevisiae mec2-1 strain, at 5.0 µM (retest, dose inferred, filed as 0.5), stronger effect = higher value
Summary of the method: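 Each compound was tested on mec2-1 yeast, a strain altered in DNA damage repair or cell cycle control. Growth inhibition is reported relative to vehicle.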

Compound	growth inhibition
Cc1cc(O)c(C(=O)/C=C/c2cccnc2)c(=O)[nH]1	-3%
Oc1ccccc1C(=NNc1ccccc1)c1ccccc1O	27%
Cn1c(=S)c2[nH]c(SCCN3CCCCC3)nc2n(C)c1=O	28%
Cc1cc(=O)n(-c2cc3cccccc-3n2)[nH]1	2%
CC(=O)OCC1OC(n2c(O)c(N=NC(N)=S)c3ccc([N+](=O)[O-])cc32)C(OC(C)=O)C1OC(C)=O (centres undefined)	5%
COC(=O)NNc1c([N+](=O)[O-])cnn(-c2ccccc2)c1=O	-5%
CC(=O)N(C1=C(Cl)C(=O)c2ccccc2C1=O)c1ccc(F)cc1	39%
COC(=O)CC1c2cc(OC)c3cccc(OC)c3c2CCC1(C)C(=O)OC (centres undefined)	94% (active)
CC[n+]1c(/C=C/c2ccc(N(C)C)cc2)ccc2ccccc21	23%
COc1ccc(SC2=C(N(C)C)C(=O)c3ccccc3C2=O)cc1	-19%
C1=C(c2ccccc2)C(=Nc2ccccc2)SC1=Nc1ccccc1	46%
Cc1c(O)c(Br)c(Br)c(Br)c1Br	78% (active)
CC1(C)OC(C(COC(=O)c2ccc([N+](=O)[O-])cc2)OS(=O)(=O)c2ccc([N+](=O)[O-])cc2)C(C(SCc2ccccc2)SCc2ccccc2)O1 (centres undefined)	1%
Cc1cccc(Cc2ccc(Cl)cc2)c1O	-1%
C=C(CN(C)C)C(=O)c1ccccc1[N+](=O)[O-]	10%
CCCCN(CCCC)CC(O)c1cc(-c2ccc(Cl)cc2)nc2c(C)cccc12 (centres undefined)	2%
O=C(Nc1ccc(Cl)cc1)NS(=O)(=O)c1c(-c2ccccc2)oc2ccccc2c1=O	6%
Cc1cc(CN(Cc2ccccc2)Cc2nc3ccccc3[nH]2)c(O)c(CN(Cc2nc3ccccc3[nH]2)Cc2nc3ccccc3[nH]2)c1	-3%
COC1=CC2=CCC3C(CCC4(C)C(C(C)=O)CCC34)C2(C)CC1 (centres undefined)	-7%
OC(C1CCCCN1)C1CC(c2ccccc2)Nc2c(Cl)cc(Cl)cc21 (centres undefined)	-2%

Compound	growth inhibition
CN(C)C1=C(Cl)C(=O)c2ccccc2C1=O	14%
CCCCCNC(=O)C1C(=O)N(CCCCC)C(=O)/C1=N\N (centres undefined)	-3%
O=C(Nc1ccc(Cl)cc1)OCCOCCOC(=O)Nc1ccc(Cl)cc1	0%
CCCC(CC)c1c(O)c(O)c(C(CC)CCC)c(C(CC)CCC)c1C(CC)CCC (centres undefined)	-12%
Cc1ccc(NC(=S)SCc2ccc3c(c2)OCO3)cc1Cl	15%
CN(C)CCCNc1ccc(O)c2c1C(=O)c1ccccc1C2=O	95% (active)
CC1=C(C(=O)Nc2ccc(Cl)c(Cl)c2)C(c2ccco2)C(C(=O)Nc2ccc(Cl)c(Cl)c2)=C(C)N1	22%
Cc1ccccc1NC(=O)CSC(N)=O	-1%
Cc1[nH]c2ccccc2c1C(C)CC(O)c1ccccc1 (centres undefined)	-4%
Cn1c(=O)ccc2cc(C(=O)c3ccccc3)ccc21	-9%
c1ccc2c(c1)N=c1ccccc1=P21c2ccccc2Nc2ccccc21	93% (active)
Nc1[nH]cnc(=S)c1NC=O	-1%
COC(=O)CCC(=O)c1ccc2c(c1)CC1(Cc3ccccc3C1)C2	24%
CCC[CH2][Sn]([CH2]CCC)([O]C(=O)c1cc(F)cc(F)c1)[O][Sn]([CH2]CCC)([CH2]CCC)[O]C(=O)c1cc(F)cc(F)c1	57%
CCOC(=O)CSC(=S)Nc1ccc(Cl)cc1	-2%
CC1(C)CC(=O)C(C(c2ccc3c(c2)OCO3)N2CCOCC2)C(=O)C1 (centres undefined)	9%
COC(=O)c1c(C)cccc1C(=O)c1c(C)cc(C)cc1C	21%
C=C1C(=O)OC2CC3(C)CC(O)C(O)C(=C)C3CC12 (centres undefined)	1%
CCOC(=O)C1=C(N)N(S(=O)(=O)c2ccc(C)cc2)CCC(C(=O)OC)=C1	0%
